Compounds without any hit were thinned out: in the full panel of roughly 83,000, 20% have a hit.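 Method: cells in 96-well plates; compound added at one concentration; 48 h incubation; percent growth measured; values under 10 scored active.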 Unmarked numbers belong to inactive results. Calls of active or inactive are those of the source.

This experiment relates to MDA-MB-468 breast. The experiment in a line: NCI-60 one-dose screen, 48 h (100 = growth as untreated, 0 = no growth, -100 = all killed). To be noted: 10 µM unless noted.
Consider `C=C(CN=[N+]=[N-])[C@@H]1CC[C@]2(C)[C@H](CC[C@@H]3[C@H]4[C@H]5OC(=O)[C@@]4(CCC5(C)C)CC[C@]32C)[C@@]1(C)CCC#N`, for which the growth is 72.3% [100 µM].

`C1=C2CNCC3=Cc4ccc5ccccc5c4OC23Oc2c1ccc1ccccc21`: the growth was 50.4%.

In the case of `Cc1ccc(NC2=C(Cl)C(=O)c3nc(C)ccc3C2=O)c(C)c1`, the growth is -70.2% (active).

Take `N[C@@H]1CCC[C@H]1NCCCCN1C(=O)c2cccc3cccc(c23)C1=O`: the growth was 53.9%.

On to `O=C(c1ccccc1)N(C(=S)NCCc1ccc(Cl)cc1)c1ccc(Cl)cc1`, for which the growth was 16.7%.

`NCCn1cc(-c2nc(-c3c[nH]c4ncccc34)cs2)c2cc(Br)ccc21`: the growth was 66%.

For the compound `CN1C[C@@H](c2ccc(Cl)cc2)[C@]2(NC(=S)N(c3ccc(F)c(Cl)c3)C2=O)[C@@]12C(=O)NC1C=CC(Cl)=C[C@H]12` (stereo not given in full), the growth was 48.8%.

`COc1nc2c(c(=O)n1C)N=C1c3ccccc3C(=O)C1C(c1ccccc1)N2` (stereo not given): the growth is 82.5%.

In the case of `O=S(=O)(NCCCNc1nccc(-n2ccc3cccnc32)n1)c1ccc(Br)cc1`, the growth was 90.3%.

As for `N#Cc1c(-c2ccc(F)cc2)nc(N=Nc2c(O)[nH]c3ccc(Cl)cc23)nc1N1CCOCC1`, the growth is 47.1%.

Consider `COCCCNC1=C(C#N)C(=O)NC(c2cccs2)S1` (stereo not given), for which the growth was 93.8%.

With `COc1ccc(-c2nn(-c3cccc(Cl)c3)cc2-c2nc(N)[nH]c(=O)c2C#N)cc1`, the growth is 73.9%.

On to `CCn1cc(CNc2ccc(C(=O)Nc3ccc4ccccc4c3)cc2)c(C)n1`, for which the growth is 24.5%.

For `CC(C)CCC[C@@H](C)[C@H]1CC[C@H]2[C@@H]3CC=C4C[C@@H](C(C(=O)O)C(=O)O)CC[C@]4(C)[C@H]3CC[C@]12C`, the growth is -32% (active).

`CC1(C)OC2C(COC(c3ccccc3)(c3ccccc3)c3ccccc3)OC(c3c[nH]c4c(N)ncnc34)C2O1` (stereo not given): the growth was 30%.

Regarding `O=C(CNc1nc2ccccc2s1)Nc1ccc(-c2nc3ccccc3s2)cc1`, the growth was -17.8% (active).

In the case of `O=C(CCCCC(=O)Oc1c(Cl)cc(Cl)cc1[N+](=O)[O-])Oc1c(Cl)cc(Cl)cc1[N+](=O)[O-]`, the growth was 113%.

As for `NC(=O)[C@@H]1CC2CCC1C2` (stereo not given in full), the growth is 99.4%.

Turning to `CCOC(=O)C1=C(N)Oc2c(sc3c(C)cccc23)C1c1ccc(F)cc1` (stereo not given), the growth was 6.58% (active).

On to `COc1ccc(-n2c(C(O)c3ccccc3)n[nH]c2=S)cc1` (stereo not given), for which the growth was 98.6%.

With `CCOC(=O)c1noc2c1CCc1cn(Cc3cc(OC)cc(OC)c3)cc1-2`, the growth was 108%.

For `CCCCNc1ccc(C#N)c(OCCN(CC)CC)c1`, the growth was 90.1%.

In the case of `O=c1c2cccc3c(Nc4ccc(F)cc4)ccc(c32)c2nc3ccccc3n12`, the growth is -43.8% (active).

As to `Cc1ccc2c(c1)C(=O)C(c1c(-c3[nH]c(=O)c4ccc(C)cc4c3O)c(O)c3ccccc3c1O)=NC2=O`, the growth was -23.1% (active).

On to `O=C(CN1CCCCC1)Nc1nc(-c2cc3ccccc3oc2=O)cs1`, for which the growth is 96.3%.

Turning to `CCSc1nc(NC)c2cc(-c3ccc(C(F)(F)F)cc3)ccc2n1`, the growth was 110%.

Consider `CCN(CC)CC(=O)N(CC)c1ccc(C)c(Cl)c1`, for which the growth is 95.6%.

On to `COc1cc(C(c2c[nH]c3ccccc23)N2CCCC2)ccc1OCc1ccccc1` (stereo not given), for which the growth is 53.9%.

Regarding `O=C1NC(=O)c2cc([N+](=O)[O-])cc3cccc1c23`, the growth was 91%.

`COc1ccc(C2=NNC(c3sc(Cl)nc3Cl)C2)cc1` (stereo not given): the growth was 70%.

On to `COCCNC(C)=O`, for which the growth is 96.1%.

On to `CCN(CCNc1ccc(C)c2sc3ccccc3c(=O)c12)CC(C)(C)O`, for which the growth is 26%.

`CS(=O)(=O)c1ccc(C(=O)N/N=C/c2ccccc2O)cc1`: the growth is 64.7%.

With `O=C(c1nc2ccccc2[nH]1)C1C(c2ccc(Cl)cc2)C2CC3CCCC[C@H]3N2[C@@]12C(=O)Nc1cc(Cl)ccc12` (stereo not given in full), the growth is 12.1%.

For `COc1ccc(CSc2nc3cc(OC)c(OC)cc3c(=O)n2-c2ccc(OC)cc2OC)cc1`, the growth is 74.3%.

Regarding `C=CCn1c(SCC(=O)Nc2cccc(C(=O)/C=C/c3ccc(OC)c(OC)c3)c2)nc2ccccc2c1=O`, the growth was 80.9%.

As for `COc1ccc(NC(=O)c2sc3nc(C)c(C(=O)c4ccc(OC)cc4)cc3c2N)cc1`, the growth was 13.2%.

In the case of `NS(=O)(=O)c1ccc(-n2nc(-c3ccc(Br)cc3)ccc2=O)cc1`, the growth is 66% [100 µM].

Take `C/C(=N\NC(=S)N1CC2CCC(CC2)C1)c1ccccn1`: the growth was -14.9% (active).

For `Oc1ccc(CSc2nnc(-c3ccc(Cl)cc3)n2-c2ccccc2)c2cccnc12`, the growth was 14.5%.

The values are drawn from PubChem BioAssay (NCI).
